Screening data from PubChem BioAssay.
NPC1 promoter act: qHTS Assay for NPC1 Promoter Activators; Huh7 NPC1 promoter luciferase reporter, 24 h; hit rate 2.4% among 320,000; Potency, µM (titrated, usually from 9.22 µM), without a hit: at the highest dose activation, usual class: activators; also: % of control where 0% means no effect; nearly all actives have a fitted effect of over 60% in size
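Luminescence from an NPC1 promoter-driven luciferase reporter in stably transfected Huh7 cells was measured after 24 h compound treatment at 37 °C, followed by 10 min ambient incubation with luciferase detection reagent.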
SMN2 splice up: qHTS Assay for Enhancers of SMN2 Splice Variant Expression | HEK293 SMN2-luciferase splicing reporter, luminescence, 30-36 h | Potency, µM (top dose mostly 46.1 µM), for inactives: top-dose activity change, positive = activation, most hits filed as activators | hit rate 2.8% among 210,000 | AID 1458, 2008; also: % of control where 0% means no effect; nearly all actives have a fitted effect of over 55% in size
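HEK293 cells carry an SMN2 […]–luciferase reporter in which exon 7 inclusion puts luciferase in frame. Cells were plated 10-12 h before compound addition, then incubated 30-36 h at 37C. ONE-Glo luminescence was read; sodium butyrate at 4.5 mM final served as control.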
Rab9 prom act: qHTS Assay for Rab9 Promoter Activators; Huh7 Rab9 promoter-luciferase reporter, luminescence, 24 h; Potency, µM (top dose mostly 9.22 µM), for inactives: top-dose activation, negative = inhibition, hits mostly activators; hit rate 2.8% among 320,000; AID 485297, 2010; also: % of control where 0% means no effect; nearly all actives have a fitted effect of over 60% in size
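Steps: seed 1500 Huh7 Rab9-luc cells per well, rest 2 h at 37 °C; add compound in DMSO; incubate 24 h; add luciferase reagent, 10 min ambient; read luminescence.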
KinaseGlo FLuc: Counterscreen for Luciferase (Kinase-Glo TM) Inhibition. Kinase-Glo luciferase, ATP luminescence, 8 min. Potency, µM (titrated, usually from 38.3 µM), inactives show at the top dose activity change, negative = inhibition, actives largely listed as inhibitors. hit rate 0.28% among 200,000; also: % is scaled to controls: 0 for no effect and ±100 for the full control effect; nearly all actives have a fitted effect of over 60% in size
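Kinase-Glo luciferase light output from ATP and luciferin was measured with 10 uM ATP, within the enzyme's linear range. Buffer: 50 mM imidazole pH 7.2, 50 mM KCl, 7 mM MgCl2, 0.01% Tween 20, 0.05% BSA; luminescence read after 8 min at ambient temperature.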
FLuc counter: qHTS profiling assay for firefly luciferase inhibitor/activator using purifed enzyme and Km concentrations of substrates (counterscreen for miR-21 project); Potency, µM (series often up to 57.5 µM), without a hit: top-dose activity change, negative = inhibition, usual class: inhibitors; hit rate 6.9% among 360,000; purified FLuc, Km substrates, luminescence inhibition;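 also: plate controls were vehicle for no effect and reference inhibitor for full effect; nearly all actives have a fitted effect of over 55% in size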
Target sequence (P08659 whole entry, looked up): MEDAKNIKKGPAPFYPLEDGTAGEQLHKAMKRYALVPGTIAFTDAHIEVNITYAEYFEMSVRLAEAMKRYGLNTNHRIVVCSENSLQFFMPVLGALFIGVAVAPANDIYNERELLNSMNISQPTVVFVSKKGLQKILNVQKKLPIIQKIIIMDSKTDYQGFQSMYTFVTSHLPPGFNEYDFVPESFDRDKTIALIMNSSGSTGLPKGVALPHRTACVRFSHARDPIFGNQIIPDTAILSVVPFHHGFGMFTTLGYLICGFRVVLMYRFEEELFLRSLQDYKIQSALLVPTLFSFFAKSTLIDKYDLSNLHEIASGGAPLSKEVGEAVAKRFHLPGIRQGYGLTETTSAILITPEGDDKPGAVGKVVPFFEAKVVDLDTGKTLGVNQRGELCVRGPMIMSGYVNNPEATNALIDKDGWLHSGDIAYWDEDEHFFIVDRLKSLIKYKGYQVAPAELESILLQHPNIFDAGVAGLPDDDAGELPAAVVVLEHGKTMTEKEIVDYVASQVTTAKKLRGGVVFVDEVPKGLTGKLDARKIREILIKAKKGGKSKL
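Purified P. pyralis luciferase, 10 nM final, with Km-level 10 uM D-luciferin and 10 uM ATP in 50 mM Tris acetate pH 7.5, 10 mM Mg acetate, 0.01% Tween-20, 0.05% BSA; 6-point qHTS titration about 60 µM downward; luminescence read.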
ELG1 genotox: qHTS screen for small molecules that induce genotoxicity in human embryonic kidney (HEK293T) cells expressing luciferase-tagged ELG1. Potency, µM (top dose mostly 46 µM), for the others: at the top dose activity change, positive = activation, usual class: activators. HEK293T ELG1-luciferase reporter, luminescence, 16 h. hit rate 1.3% among 330,000; also: % of control where 0% means no effect; nearly all actives have a fitted effect of over 60% in size
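Cells (2,000/well) expressing the ELG1-luciferase fusion are dosed by pin tool and kept 16 hr at 37 °C, 5% CO2. Signal comes from ONE-Glo luciferase reagent after 30 min at room temperature.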
* hit, by the source's call; ? = inconclusive; / = no result given; [ ] = remark or other dose. Hits are enriched below; roughly 7.5% of the tested compounds scored in any of these assays. Calls follow the shape of the dose curve; as a rule, active = well fitted curve in the direction sought with a large enough effect; inconclusive = small, poorly fitted or top-dose-only effect, or another doubt; inactive = no such curve, though single readings can be large; an effect the other way counts as inactive or inconclusive. Potency is read from the fitted curve at half-maximal effect.

SMILES	NPC1 promoter act	SMN2 splice up	Rab9 prom act	KinaseGlo FLuc	FLuc counter	ELG1 genotox
O=C(Nc1nc2ccc(S(=O)(=O)N3CCCCC3)cc2s1)c1cccnc1	4%	-7%	-4%	-3%	?	-1%
N/C(=N\C(=S)Nc1ccccc1)c1ccccc1	0.5µM*	/	0.71µM*	/	11µM*	?
c1ccc(-c2cn3c(n2)SCC3)cc1	17%	22%	21%	-4%	?	8%
O=C(Nc1cccc(-c2cnc3ccccc3n2)c1)c1ccc(Cl)cc1	6%	7%	12%	0%	-10%	8%
Cc1ccc(Nc2nc(-c3c(C)nc4ncccn34)cs2)cc1	-14%	-2%	-30%	-8%	-21%	18%
CCOP1(=O)OCC2OC(n3cnc4c(N)ncnc43)C(O)C2O1 (stereo unspecified)	0%	/	0%	/	-1%	4%
O=C(N/N=C/c1cccs1)c1cccc(NC(=O)c2ccccc2Cl)c1	10%	1%	8%	-2%	24µM*	1%
O=C1/C(=C\c2cccs2)N=C(c2cccs2)N1Nc1ccccc1	-3%	-6%	-18%	-6%	21µM*	-5%
O=C(Nc1cccc(NC(=O)c2cccs2)c1)c1ccc2c(c1)OCCO2	23%	/	30%	-6%	7.6µM*	2%
CCOC(=O)c1sc(=NC(=O)c2ccc(OC)c(OC)c2)n(C)c1C	12%	-5%	11%	-1%	-19%	11%
N/C(=N\OC(=O)c1cccc(F)c1)c1ccccc1	17%	2%	26%	11µM*	0.67µM*	?
O=C1CC(=O)Nc2cc(S(=O)(=O)N3CCN(c4ccc([N+](=O)[O-])cc4)CC3)ccc2N1	-4%	/	0%	/	1%	-2%[9.26 µM]
Cc1nc(SCc2ccc(C#N)cc2)n[nH]1	11%	/	9%	/	-19%	2%
Cc1cc(C(=O)NCC(=O)OCC(=O)N(C(C)C)C(C)C)ccc1[N+](=O)[O-]	3%	13µM*	1%	-1%	0%	1%
CCOc1ccc(-c2cc(-c3nc(-c4ccc(C)cc4)no3)[nH]n2)cc1	/	/	/	/	21µM*	/
Cc1cccc(CCNC(=O)c2nn(C)c3c2CSc2ccccc2-3)c1	/	/	/	/	-5%	/
COc1ccccc1Nc1nc(-c2c(C)[nH]c3ccccc23)cs1	15%	14µM*	16%	-1%	11µM*	11%
O=C(Cc1ccccc1)Nc1cc(-c2nc3cc(Cl)ccc3o2)ccc1Cl	/	?	/	/	3%	/
CCCC(=O)Nc1ccc(-c2nc3cc(C)c(C)cc3o2)c(O)c1	?	35µM*	2µM*	-1%	1%	?
Cc1nnc(C)n1/N=C/c1ccc(-c2ccccc2Cl)o1	-2%	/	1%	/	-13%	23µM*
COc1cccc(C(=O)Nc2ccc(C(=O)c3ccccc3)cc2)c1	7%	/	-3%	/	?	8%
CN(C)S(=O)(=O)c1cccc(NC(=O)c2n[nH]c(=O)c3ccccc23)c1	-1%	-2%	-4%	-2%	-12%	-5%
CCCS(=O)(=O)Nc1cccc(-c2cn3c(n2)SCC3)c1	-2%	/	0%	/	-2%	0%
COc1cccc(-c2nnc(SCc3cccnc3)o2)c1	?	12%	4µM*	-10%	24µM*	13%
CCC(=O)Nc1nnc(SCC(=O)Nc2cccc(Cl)c2)s1	-4%	/	-3%	/	-17%	-5%
SMILES	NPC1 promoter act	SMN2 splice up	Rab9 prom act	KinaseGlo FLuc	FLuc counter	ELG1 genotox
CCOc1ccc(-n2c(C)cc(/C=C3/C(=N)N4C(=NC3=O)SN=C4S(C)(=O)=O)c2C)cc1	-1%	-6%	-2%	1%	17µM*	4%
COc1ccc(OCc2cc(C(=O)N(C)Cc3nnc(C)o3)no2)c(Cl)c1	3.2µM*	/	3.5µM*	/	8.5µM*	?
O=C(NCCC1=CCCCC1)c1ccc(Cl)cc1	0.32µM*	/	0.28µM*	-13%	1.3µM*	?
CNC(=O)Nc1ccc2nc(C)oc2c1	-7%	/	-9%	/	3%	0%
Cn1c(O)c(N=Nc2ccccc2[N+](=O)[O-])c2ccccc21	3.5µM*	/	?	/	?	?
O=C(Nc1ccc(Cl)cc1)N1CCN(c2ccccc2)CC1	4%	-4%	11%	-1%	?	-2%
COc1ccc(CCNC(=O)c2cccc3ccccc23)cc1OC	1%	/	-3%	/	0%	-1%
CC(=O)c1cccc(NC(=O)C2CCN(C(=O)c3ccc([N+](=O)[O-])cc3)CC2)c1	-1%	10%	-8%	2%	-1%	-7%
O=C(Nc1nc(-c2cccs2)cs1)c1cccc(S(=O)(=O)N2CCCCCC2)c1	-8%	-68%	?	-1%	15µM*	9%
COc1ccccc1C(=O)CSc1ccccn1	28%	28%	?	-2%	17µM*	?
O=c1c(-c2ccc3c(c2)OCCO3)coc2cc(OC3OC(CO)C(O)C(O)C3O)ccc12 (stereo unspecified)	0.56µM*	/	0.5µM*	/	11µM*	?
COc1cccc(CNS(=O)(=O)c2cc3[nH]c(=O)c(=O)[nH]c3cc2C)c1	/	/	/	/	-3%	/
NC(=S)n1[nH]c(-c2ccc([N+](=O)[O-])cc2)c(N=Nc2ccc(Cl)cc2)c1=O	-40%	-47%	-53%	3%	-13%	-10%
COc1ccc(-c2cc3ccccc3s2)cc1[C@H]1[C@H]2C=CC[C@@H](C)[C@@H]2C(=O)N1Cc1ccccc1	3.2µM*	/	2.8µM*	/	1.3µM*	?
O=C(COC(=O)c1ccco1)NCCNC(=O)COC(=O)c1ccco1	-3%	/	7%	/	4%	1%
Cc1c(C(=O)Nc2ccc3c(c2)OCO3)oc2ccccc12	2µM*	/	2.2µM*	/	1.9µM*	2.6µM*
CCOC(=O)c1cnc(SCCN2CCOCC2)nc1N	7%	/	20%	-2%	-10%	10%
CC(C)(C)c1ccc(C(=O)Nc2sc3c(c2C(=O)O)CCC3)cc1	-15%	/	-18%	-1%	11µM*	-6%
CCCSc1nn2c(=O)c3ccccc3nc2s1	4µM*	35µM*	2µM*	-16%	7.6µM*	2.9µM*
COc1ccc(N(CC(=O)NCCc2ccccc2)S(=O)(=O)c2ccccc2)c(OC)c1	/	6%	/	/	2%	/
COc1cccc(C2CC(=O)Nc3c2c(=O)n(C)c2nc4ccccc4n32)c1 (stereo unspecified)	/	-12%	/	/	?	/
